This passage reports growth results from PubChem BioAssay (NCI).

The panel holds about 83,000 compounds, 20% with a hit somewhere; the sample as a whole holds those more often.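 96-well plates, one dose, 48 hours. Percent growth reported; active if below 10.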 The source made the active and inactive calls.

The subject of the experiment is HOP-62 NSCLC. The experiment can be described thus: NCI-60 one-dose screen, 48 h (100 = growth as untreated, 0 = no growth, -100 = all killed). Conditions: 10 µM unless noted.
Take `COc1cc(-c2nc(C(=O)NCC(=O)NO)nn2-c2ccc(Cl)cc2)cc(OC)c1OC`: the growth is 93.6% (inactive).
For the compound `C=C1C(=O)O[C@H]2[C@H]1CC/C(C=Nc1ccc(C(F)(F)F)cc1N)=C\CC[C@@]1(C)O[C@@H]21`, the growth was 47.6% (inactive).
The value for `CSc1nc(NCCO)c(C#N)c(-c2cccc([N+](=O)[O-])c2)n1` was 91.6% (inactive); that for `Cn1c(=O)[nH]c(=O)c2nc(CCC(=O)NCCC(=O)O)c(=O)[nH]c21` was 105% (inactive).
`C=CC(=O)Nc1cccc(-c2nc(SC)nc(Nc3ccccc3OC)c2C#N)c1`: the growth was 37.9% (inactive).
The value for `CC1=C[C@H]2c3c(c(O)c(O)c4oc5c(C)cccc5c(=O)c34)[C@H](c3cc(O)c(O)c4oc5c(C)cccc5c(=O)c34)[C@H]2C(C)(C)C1` was 9.87% (active); that for `COc1ccc(/C=C(\C#N)C(=O)Nc2cccc(Nc3nc(SC)nc(-c4cccc([N+](=O)[O-])c4)c3C#N)c2)cc1OC` was 91.3% (inactive).
The value for `CCN(CC)c1ccc(/C=N\NC(=O)/C=C/C=C/c2ccc3c(c2)OCO3)c(O)c1` was 28.5% (inactive); that for `CC(C)(C)c1cc(/C=N\NC(=O)/C=C/C=C/c2ccc3c(c2)OCO3)c(O)c(C(C)(C)C)c1` was 66.8% (inactive).
Turning to `CN(C)CCCNc1c2ccccc2nc2ccccc12`, the growth is 88.1% (inactive).
As for `CN1CCN(c2nc(NCCCCNc3ccnc4cc(Cl)ccc34)c3ccccc3n2)CC1`, the growth is 76.5% (inactive).
To `COc1cc2c(cc1-c1c(C)noc1C)ncc1nc(C3CCOCC3)n([C@@H](C)COC(F)F)c12` belongs 35% (inactive).
The value for `CC(C)C[C@@H](NC(=O)[C@@H](Cc1ccccc1)NC(=O)c1cnccn1)B1Oc2ccc(C[C@H](NC(=O)[C@H](Cc3ccc4c(c3)OB([C@@H](CC(C)C)NC(=O)[C@@H](Cc3ccccc3)NC(=O)c3cnccn3)O4)NC(=O)[C@@H](N)CC3CCC4OB([C@@H](CC(C)C)NC(=O)[C@@H](CC5CCCCC5)NC(=O)C5CNCCN5)OC4C3)C(=O)NCCCC[C@@H]3NC(=O)[C@@H](Cc4ccccc4)NC(=O)[C@H](CC(=O)O)NC(=O)CNC(=O)[C@H](CCCNC(=N)N)NC3=O)cc2O1` (some centres undefined) was -43.2% (active); that for `CCc1nc(N)nc(N)c1C#CC(C)c1cc(-c2ccnc(C)c2)c2oc(C)nc2c1` (centres undefined) was -2.79% (active).
To `COc1ccc(/C=C/c2nc3ccccc3nc2/C=C/c2ccc(OC)cc2)cc1` belongs 104% (inactive); to `Cc1nc(/N=C(\N)NC(=O)Nc2cccc([N+](=O)[O-])c2)sc1C`, 83.3% (inactive).
As for `CCCCN(CCCC)CCCn1c(-c2ccccc2)ccc1-c1ccccc1`, the growth was 87.9% (inactive).
Consider `Oc1ccc(N=Cc2ccccc2O)cc1`, for which the growth was 93.6% (inactive).
To `NC(N)=N/N=C(/c1ccccc1)c1ccc(F)cc1` belongs 19.7% (inactive); to `COc1ccc(Nc2nc(SC)nc(-c3cccc([N+](=O)[O-])c3)c2C#N)cc1`, 44.5% (inactive).
Take `COc1ccc(CCNc2nc3c(c(=O)n(Cc4ccc(Br)cc4)c(=O)n3C)n2C)cc1OC`: the growth is 113% (inactive).
For the compound `COc1cccc(Nc2nc(SC)nc(-c3cccc([N+](=O)[O-])c3)c2C#N)c1`, the growth was 27% (inactive).
The value for `CCCCC/C(C=C(C#N)C#N)=C/c1ccccc1` was 106% (inactive); that for `Cn1c(=O)c2c(nc3n(-c4ccc(Cl)cc4Cl)c(Sc4nc(-c5ccccc5)c(C#N)c(=O)[nH]4)cn23)n(C)c1=O` was 54.8% (inactive); that for `Cc1ccc(C2=NN3C(C2)c2cc(Br)ccc2OC32CCN(Cc3ccccc3)CC2)o1` (centres undefined) was 104% (inactive).
For the compound `CCCCCCN(CCCCCC)C(=N)c1ccnc2ccccc12`, the growth is 100% (inactive).
As to `O=C1Nc2c(ccc(Cl)c2Cl)/C1=C\c1ccc(C(F)(F)F)cc1`, the growth is 87.3% (inactive).
The value for `C=CC(=O)Nc1cccc(-c2nc(SC)nc(NCc3ccccc3)c2C#N)c1` was 73.9% (inactive); that for `CC1=CC(C)(C)Nc2ccc(Cc3ccc4c(c3)C(C)=CC(C)(C)N4)cc21` was 94.1% (inactive).
For `CCCN1CCN(c2ccc3nc(-c4ccc5nc(-c6ccc(OCC)cc6)[nH]c5c4)[nH]c3c2)CC1`, the growth is 55.7% (inactive).
Consider `COc1ccc(C(=O)COc2ccc(/C=C3\COc4ccc(OC)cc4C3=O)cc2)cc1`, for which the growth was 110% (inactive).
The value for `CC(=O)O[C@H]1C(=O)[C@@]2(C)[C@H]([C@H](OC(=O)c3ccccc3)[C@]3(O)C[C@H](OC(=O)[C@H](OC(=O)CCC(=O)OC4CCC(S/N=C(N)/N=C(\N)N(C)C)CC4)[C@@H](NC(=O)c4ccccc4)c4ccccc4)C(C)=C1C3(C)C)[C@]1(OC(C)=O)CO[C@@H]1C[C@@H]2O` (some centres undefined) was 29.7% (inactive); that for `CCOc1ccc(-n2nc(C(=O)Nc3cc(OC)c(OC)c(OC)c3)nc2-c2cc(OC)c(OC)c(OC)c2)cc1` was 95.7% (inactive); that for `C=C1C(=O)O[C@H]2[C@H]1CC/C(COC(=O)c1cc3cc(OC)ccc3[nH]1)=C\CC[C@@]1(C)O[C@@H]21` was -68.9% (active).
The value for `COc1cc(Nc2cc(C)nc(N3CCN(c4ccnc5cc(Cl)ccc45)CC3)n2)cc(OC)c1` was 10.1% (inactive).
For `N#CN1CCC[C@H]1C(=O)N1CCc2c(-c3[nH]nc4ncccc34)cccc21`, the growth is -10.1% (active).
With `Cc1cc(C)nc(SC2=C(Nc3cccc(Cl)c3)C(=O)N(Cc3ccccc3)C2=O)n1`, the growth is 90.3% [30 µM] (inactive).
The value for `O=C(COc1cccc(/C=C2\COc3ccccc3C2=O)c1)Nc1nccs1` was 83.3% (inactive); that for `C=C(C)C(=O)Nc1ccc(NC(C)C)cc1` was 104% (inactive).
